A short description of assay [1]: qHTS RealTime-Glo MT Cell Viability Assay in HEK293 cells - 0 hour (AID 1224880). Also: top concentration of the series differs between compounds; nearly all actives have a fitted effect of over 45% in size. The method, boiled down:
(§1)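 Kinetic, non-lysing viability readout. Seed HEK293 (600/well) with reagent, incubate 5 h at 37 C/5% CO2, pin 23 nL compound in DMSO, incubate at 37 C, read luminescence at 0, 8, 16, 24, 32, 40 h.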
In general terms: Quantitative high-throughput screening tests each substance at several concentrations.

Assay [2] can be described thus: A CellTox Green Cytotoxicity Assay to monitor cytotoxicity in HEK293 cells - 32 hour (AID 1224881). Also: nearly all actives have a fitted effect of over 40% in size. Put shortly:
(§2)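 Real-time, in one plate: 600 HEK293 cells/well with dead-cell DNA dye, pinned compound after 5 h, 37 C incubation over 40 h; viable cells give no appreciable fluorescence.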

A short description of assay [3]: A CellTox Green Cytotoxicity Assay to monitor cytotoxicity in HepG2 cells - 0 hour (AID 1224882). Also: nearly all actives have a fitted effect of over 35% in size. The method, boiled down:
(§3)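 Cytotoxicity was tracked as dead-cell DNA fluorescence in HepG2 cells treated with test compounds at 37 C; each time-point value comes from one kinetic series spanning 0, 8, 16, 24, 32 and 40 h.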

The nature of assay [4]: A CellTox Green Cytotoxicity Assay to monitor cytotoxicity in HepG2 cells - 32 hour (AID 1224883). Also: nearly all actives have a fitted effect of over 50% in size. The method, boiled down:
as §3

Assay [5] can be described thus: A CellTox Green Cytotoxicity Assay to monitor cytotoxicity in HEK293 cells - 8 hour (AID 1224884). Also: nearly all actives have a fitted effect of over 35% in size. Put shortly:
as §2

Assay [6] is described as follows: qHTS RealTime-Glo MT Cell Viability Assay in HepG2 cells - 16 hour (AID 1224885). Also: nearly all actives have a fitted effect of over 50% in size. Put shortly:
(§4)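 Viability was tracked continuously by NanoLuc luminescence from prosubstrate reduced by living HepG2 cells, at successive time points over 40 h of compound exposure. Cells with reagent were preincubated 5 h at 37 °C before compound addition.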

Assay [7] in a line: qHTS RealTime-Glo MT Cell Viability Assay in HEK293 cells - 24 hour (AID 1224886). Also: top concentration of the series differs between compounds; nearly all actives have a fitted effect of over 50% in size. Put shortly:
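Viability tracked continuously by luminescence as live cells reduce a prosubstrate for NanoLuc; HEK293 cells preincubated 5 h, compound-treated at 37 C, and read at 0, 8, 16, 24, 32 and 40 h.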

A short description of assay [8]: qHTS RealTime-Glo MT Cell Viability Assay in HEK293 cells - 8 hour (AID 1224887). Also: top concentration of the series differs between compounds; nearly all actives have a fitted effect of over 50% in size. Put shortly: as §1
A short description of assay [9]: A CellTox Green Cytotoxicity Assay to monitor cytotoxicity in HEK293 cells - 16 hour (AID 1224888). Also: nearly all actives have a fitted effect of over 35% in size. Put shortly: as §2
The nature of assay [10]: qHTS RealTime-Glo MT Cell Viability Assay in HepG2 cells - 0 hour (AID 1224889). Also: nearly all actives have a fitted effect of over 50% in size. Put shortly: as §4
Assay [11] is described as follows: A CellTox Green Cytotoxicity Assay to monitor cytotoxicity in HepG2 cells - 8 hour (AID 1224890). Also: nearly all actives have a fitted effect of over 45% in size. Put shortly: as §3
The nature of assay [12]: qHTS assay to identify small molecule antagonists of the estrogen receptor alpha (ER-alpha) signaling pathway using the BG1 cell line in the presence of 0.1 nM 17-beta-estradiol - cell viability counter screen (AID 1259241). Also: nearly all actives have a fitted effect of over 40% in size. The method, boiled down: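 CellTiter-Fluor read (30 min, 37C) on ER-alpha/ERE-luc VM7Luc4E2 cells; 22 hr compound treatment; agonist 0.1 nM E2 final; same-well multiplex.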

Assay [13] in a line: qHTS assay to identify small molecule antagonists of the androgen receptor (AR) signaling pathway using the MDA cell line in the presence of 0.5 nM R1881 - cell viability counter screen (AID 1259242). Also: nearly all actives have a fitted effect of over 45% in size. Put shortly:
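Cells seeded at 3,000/well and allowed 5 hr at 37C, 0% CO2 before compound transfer and R1881 (0.5 nM final) addition; 16 hr later, live-cell protease fluorescence indicated cytotoxicity.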

Assay [14] deals with Androgen receptor (Homo sapiens) (UniProt P10275). Briefly: qHTS assay to identify small molecule antagonists of the androgen receptor (AR) signaling pathway using the MDA cell line in the presence of 0.5 nM R1881 (AID 1259243). Also: nearly all actives have a fitted effect of over 50% in size. The method, boiled down: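 Luminescence from an AR/GR-responsive MMTV-luciferase construct in MDA-kb2 breast carcinoma cells, read 30 min after ONE-Glo, following 16 hr co-treatment with compounds and 0.5 nM R1881.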
Sequence of Androgen receptor (Homo sapiens) (P10275 whole entry, looked up): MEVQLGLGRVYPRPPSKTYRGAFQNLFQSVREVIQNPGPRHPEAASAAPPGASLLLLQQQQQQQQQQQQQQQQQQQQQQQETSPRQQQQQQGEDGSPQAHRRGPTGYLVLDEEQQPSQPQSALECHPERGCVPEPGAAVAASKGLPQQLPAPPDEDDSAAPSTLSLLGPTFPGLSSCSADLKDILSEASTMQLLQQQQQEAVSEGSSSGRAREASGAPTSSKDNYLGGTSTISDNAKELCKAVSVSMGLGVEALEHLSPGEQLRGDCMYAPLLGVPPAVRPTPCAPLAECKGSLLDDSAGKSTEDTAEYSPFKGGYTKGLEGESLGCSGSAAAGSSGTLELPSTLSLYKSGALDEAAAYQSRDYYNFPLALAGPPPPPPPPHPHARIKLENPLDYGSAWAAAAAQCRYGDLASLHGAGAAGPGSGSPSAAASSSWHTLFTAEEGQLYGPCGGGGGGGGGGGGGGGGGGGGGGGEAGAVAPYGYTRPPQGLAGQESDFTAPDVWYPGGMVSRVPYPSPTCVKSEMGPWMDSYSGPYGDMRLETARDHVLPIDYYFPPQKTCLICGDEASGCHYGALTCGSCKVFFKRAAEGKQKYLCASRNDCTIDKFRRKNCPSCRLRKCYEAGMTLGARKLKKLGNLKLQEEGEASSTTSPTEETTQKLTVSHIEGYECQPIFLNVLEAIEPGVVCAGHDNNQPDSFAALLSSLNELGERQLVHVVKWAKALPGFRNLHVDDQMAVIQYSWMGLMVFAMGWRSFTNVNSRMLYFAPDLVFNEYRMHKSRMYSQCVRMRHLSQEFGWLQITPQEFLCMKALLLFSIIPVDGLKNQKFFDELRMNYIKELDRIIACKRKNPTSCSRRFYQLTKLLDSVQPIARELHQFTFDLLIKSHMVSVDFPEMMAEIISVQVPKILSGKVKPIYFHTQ

Assay [15] in a line: qHTS assay to identify small molecule HDAC inhibitors (AID 1259364). Also: potency is read from the fitted curve at half-maximal effect.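 Also: wild-type HCT-116 cells with endogenous class I/II HDAC activity; nearly all actives have a fitted effect of over 45% in size.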 The method, boiled down: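 HCT-116 wt cells, 1,500/well, overnight attach. Compounds (DMSO) 2 h, 37 °C. HDAC-Glo I/II, 30 min RT. Luminescence.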
Assay [16] can be described thus: qHTS assay to identify small molecule HDAC inhibitors - cell viability counter screen (AID 1259365). Put shortly:
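To flag cytotoxic hits, 1,500 wild-type HCT-116 cells per well, plated the day before, receive test compounds for 2hr at 37 C before CellTiter-Glo reagent and a luminescence read.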

A short description of assay [17]: qHTS assay to identify small molecule agonists of the sonic hedgehog signaling (Shh) pathway - cell viability counter screen (AID 1259366). Also: nearly all actives have a fitted effect of over 50% in size. Put shortly:
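Fluorescence from CellTiter-Fluor reports live cells in this counter screen. NIH/3T3-derived Gli1-Luc reporter cells receive test compounds for 24hr at 37C; reagent goes in at 23hr.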

The nature of assay [18]: qHTS assay to identify small molecule antagonists of the sonic hedgehog signaling (Shh) pathway - cell viability counter screen (AID 1259367). Also: nearly all actives have a fitted effect of over 55% in size. Put shortly:
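Cytotoxicity was assessed in parallel with Shh reporter activity by measuring live-cell protease fluorescence (CellTiter-Fluor) in NIH/3T3 cells stably carrying Gli1-Luc, treated with compound under conditioned medium stimulation for 23 hr plus 1 hr reagent incubation.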

Assay [19] deals with Estrogen receptor (Homo sapiens) (UniProt P03372). In words: qHTS assay to identify small molecule antagonists of the estrogen receptor alpha (ER-alpha) signaling pathway using the BG1 cell line in the presence of 0.1 nM 17-beta-estradiol (AID 1259244). Also: nearly all actives have a fitted effect of over 50% in size. Put shortly: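 Luciferase signal from VM7Luc4E2 ERE-reporter cells, co-dosed with test compound and 0.1 nM final 17beta-estradiol for 22 h, read with ONE-Glo.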
Sequence of Estrogen receptor (Homo sapiens) (P03372 whole entry, looked up): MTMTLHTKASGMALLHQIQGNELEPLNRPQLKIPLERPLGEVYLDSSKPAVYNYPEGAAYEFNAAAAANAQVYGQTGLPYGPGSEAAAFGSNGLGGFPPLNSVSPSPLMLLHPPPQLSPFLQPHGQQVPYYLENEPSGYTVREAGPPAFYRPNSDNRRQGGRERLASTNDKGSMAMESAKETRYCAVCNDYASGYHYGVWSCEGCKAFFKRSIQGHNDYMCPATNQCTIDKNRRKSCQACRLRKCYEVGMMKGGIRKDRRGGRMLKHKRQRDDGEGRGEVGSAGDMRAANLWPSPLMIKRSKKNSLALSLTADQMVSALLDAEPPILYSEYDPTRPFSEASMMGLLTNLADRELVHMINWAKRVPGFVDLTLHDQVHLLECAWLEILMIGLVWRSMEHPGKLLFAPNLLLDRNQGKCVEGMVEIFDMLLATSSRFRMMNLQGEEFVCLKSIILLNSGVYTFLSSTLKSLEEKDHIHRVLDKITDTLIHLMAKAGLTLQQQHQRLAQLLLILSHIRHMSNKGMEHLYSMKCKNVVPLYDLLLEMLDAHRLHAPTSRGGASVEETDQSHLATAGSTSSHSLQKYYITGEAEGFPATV

A short description of assay [20]: qHTS assay to identify small molecule phospholipidosis (PLD) inducers (AID 1259344; active = well fitted curve in the direction sought with a large enough effect; an effect the other way counts as inactive or inconclusive). The method, boiled down:
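Cells (HepG2, 900 per well) attach for 4 h, receive LipidTOX Red and compound together, incubate 24 h at 37 C, are fixed 30 min with paraformaldehyde/Hoechst, then imaged at one site per well.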

Experimental findings from PubChem BioAssay (Tox21) are described below.

Records with an inconclusive call do not appear. Active and inactive are the calls of the source. Unless noted, calls follow the shape of the dose curve; as a rule, active = well fitted curve in the direction sought with a large enough effect in the repeat runs; inconclusive = weak or mixed curves; inactive = no such curve, though single readings can be large; an effect the other way counts as inactive or inconclusive.

Turning to `CC1(CO)CN(c2ccccc2)NC1=O` (stereo not drawn), the Potency entry in assay [1], in assay [2], in assay [4], in assay [5], in assay [7] and in assay [8] was “inactive” throughout. Besides, the Potency result in [10], in assay [12], in assay [14], in assay [17] and in [18] was “inactive” in each case. Further, the result in assay [3], in [6], in assay [9], in [11], in assay [13] and in assay [16] was inactive. The Potency in assay [15] is 24.3 µM (active).
As to `COc1cc(NS(=O)(=O)c2ccc(N)cc2)nc(OC)n1`, the Potency result in [1], in assay [2], in assay [4], in [5], in assay [7] and in [8] was “inactive” throughout. Further, the Potency entry in [10], in assay [12], in [14], in [19], in assay [15] and in assay [17] was “inactive” in each case. Besides, the Potency result in assay [18] is “inactive”. Also, the outcome in assay [3], in [6], in [9], in assay [11], in assay [13] and in [20] was inactive. For the same molecule, in assay [16], the call was inactive.
Turning to `COCCc1ccc(OCC2CO2)cc1` (stereo not drawn), the Potency result in [1], in assay [2], in assay [4], in assay [5], in assay [7] and in [8] was “inactive” each time. The Potency entry in [10], in assay [12], in [14], in assay [19], in [15] and in [17] was “inactive” throughout. The Potency result in assay [18] was “inactive”. Besides, the call in [3], in assay [6], in [9], in [11], in assay [13] and in [16] was inactive.
Regarding `CC(C(=O)O)c1ccc2c(c1)CC(=O)c1ccccc1S2` (stereo not drawn), the Potency entry in assay [1], in [2], in assay [4], in [5], in assay [7] and in assay [8] was “inactive” each time. Also, the Potency entry in assay [10], in assay [12], in [14], in assay [19], in [15] and in assay [17] was “inactive” each time. For the same molecule, the Potency entry in [18] is “inactive”. In addition, the result in [3], in assay [6], in [9], in assay [11], in assay [13] and in assay [20] was inactive. In addition, the outcome in [16] was inactive.
Consider `Cc1ccc2ccc(Cl)cc2n1`, for which the Potency entry in assay [1], in [2], in assay [4], in assay [5], in assay [7] and in assay [8] was “inactive” each time. The Potency result in [10], in [12], in assay [14], in [19], in [15] and in assay [17] was “inactive” each time. Besides, the Potency result in assay [18] is “inactive”. For the same molecule, the result in [3], in [6], in [9], in assay [11], in [13] and in assay [16] was inactive.
In the case of `O=S(=O)(O)c1ccc2cc(O)c(S(=O)(=O)O)cc2c1`, the Potency result in [1], in assay [2], in [4], in [5], in assay [7] and in assay [8] was “inactive” in each case. Also, the Potency entry in assay [10], in assay [12], in assay [19], in assay [15] and in [17] was “inactive” in each case. In addition, the molecule was classed as inactive in assay [3], in [6], in assay [9], in assay [11], in assay [13] and in assay [16].
As to `COc1ccc(OC)c(Cl)c1`, the Potency entry in [1], in assay [2], in assay [4], in [5], in [7] and in [8] was “inactive” in each case. Besides, the Potency result in assay [10], in assay [12], in assay [14], in assay [15], in assay [17] and in [18] was “inactive” in each case. Moreover, the call in [3], in assay [6], in assay [9], in [11], in assay [13] and in assay [16] was inactive.
As for `CCCCC(CC)COCCO` (stereo not drawn), the Potency entry in [1], in [2], in [4], in assay [5], in assay [7] and in [8] was “inactive” each time. Besides, the Potency result in [10], in assay [12], in [19], in [15] and in assay [17] was “inactive” throughout. The result in assay [3], in assay [6], in assay [9], in [11], in [13] and in assay [16] was inactive.
